The source of these data is PubChem BioAssay (EPA / NIEHS).

Structures are written as SMILES. Activity calls are given as the source filed them. Rule for the calls: active = hit-call score of the fitted dose curve at least 0.9, where 1 is the maximum; inactive = score below 0.9.

The nature of test [1]: CEETOX_H295R_PROG: CeeTox H295R High-throughput Steroidogenesis Assay for Progesterone (PROG) (AID 2283442). The conditions noted are these: actives raise or lower the signal. In a few lines:
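Steps: seed H295R cells and let them adhere overnight; prime 48 h with 10 uM forskolin; dose with compound in DMSO at 0.1% final for 48 h; extract medium steroids with MTBE; measure progesterone by LC-MS/MS. MTT viability was run in the same wells.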

Read-out in test [2]: Tumor necrosis factor receptor superfamily member 6 (Homo sapiens) (UniProt P25445)
Kind of test: LTEA_HepaRG_FAS: Life Technologies and Expression Analysis (LTEA) Assay for Fas cell surface death receptor (FAS) using HepaRG (AID 2283447). The following applies: mRNA level, 48 h; actives raise or lower the signal. In a few lines:
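Differentiated human HepaRG cells, pre-cultured 48 h, were exposed in duplicate for 48 h to 8-point half-log concentrations (top 100 uM, 0.5% DMSO) in serum-free induction medium; FAS mRNA measured by qRT-PCR, normalized to ACTB/GAPDH/POLR2A, bidirectional fit versus DMSO.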

Read-out in test [3]: Fatty acid synthase (Homo sapiens) (UniProt P49327)
Briefly: LTEA_HepaRG_FASN: Life Technologies and Expression Analysis (LTEA) Assay for Fatty Acid Synthase (FASN) using HepaRG (AID 2283448). The following applies: mRNA level, 48 h; actives raise or lower the signal. In a few lines: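 FASN expression changes, up or down relative to 0.5% DMSO, were measured by qRT-PCR in human HepaRG cells after 48 h treatment with chemicals at eight concentrations (half-log steps from 100 uM).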

Read-out in test [4]: Cyclin D2 (CCND2), CCND2 (gene 894)
Briefly: LTEA_HepaRG_CCND2: Life Technologies and Expression Analysis (LTEA) Assay for Cyclin D2 (CCND2) using HepaRG (AID 2283449).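 Note: CCND2 transcript measured by TaqMan qRT-PCR and normalised to three housekeeping genes.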 The conditions noted are these: mRNA level, 48 h; actives raise or lower the signal. The gist of the method: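 Differentiated human HepaRG cells were exposed for 48 h in serum-free induction medium to eight half-log concentrations topping at 100 uM (0.5% DMSO vehicle). CCND2 mRNA was quantified by TaqMan qRT-PCR, normalised to ACTB, GAPDH and POLR2A, and fitted bidirectionally against DMSO.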

Read-out in test [5]: Cyclin D1 (CCND1), CCND1 (gene 595)
Briefly: LTEA_HepaRG_CCND1: Life Technologies and Expression Analysis (LTEA) Assay for Cyclin D1 (CCND1) using HepaRG (AID 2283451).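 For AC50: TaqMan qRT-PCR transcript level normalised to ACTB GAPDH and POLR2A housekeeping genes.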 The following applies: mRNA level, 48 h; actives raise or lower the signal. In a few lines:
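HepaRG plated 48 h, medium switched to serum-free induction medium, chemicals added in duplicate (top 100 uM, half-log steps, 0.5% DMSO) for 48 h, cells lysed, RNA measured by TaqMan qRT-PCR.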

Read-out in test [6]: catalase (CAT), CAT (gene 847)
Briefly: LTEA_HepaRG_CAT: Life Technologies and Expression Analysis (LTEA) Assay for catalase (CAT) using HepaRG (AID 2283452). The following applies: mRNA level, 48 h; actives raise or lower the signal. The gist of the method:
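Differentiated HepaRG cells in serum-free induction medium were dosed 48 h in duplicate, eight half-log concentrations from 100 uM in 0.5% DMSO. Transcript measured by TaqMan qRT-PCR, normalised to ACTB/GAPDH/POLR2A, fitted bidirectionally against DMSO.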

Read-out in test [7]: flavin-containing dimethylaniline monooxygenases 3 (FMO3), FMO3 (gene 2328)
Kind of test: LTEA_HepaRG_FMO3: Life Technologies and Expression Analysis (LTEA) Assay for flavin-containing dimethylaniline monooxygenases 3 (FMO3) using HepaRG (AID 2283453). The conditions noted are these: mRNA level, 48 h; actives raise or lower the signal. The gist of the method: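 Differentiated HepaRG cells in serum-free induction medium, exposed 48 h in duplicate to 8 half-log concentrations up to 100 uM in 0.5% DMSO. FMO3 mRNA by qRT-PCR, normalized to ACTB, GAPDH, POLR2A; bidirectional fit vs DMSO.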

Read-out in test [8]: Cytochrome P450 (CYP1A1), CYP1A1 (gene 1543)
Kind of test: LTEA_HepaRG_CYP1A1: Life Technologies and Expression Analysis (LTEA) Assay for Cytochrome P450 (CYP1A1) using HepaRG (AID 2283454). The conditions noted are these: mRNA level, 48 h; actives raise or lower the signal. In a few lines: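 HepaRG, 48 h post-plating switched to serum-free induction medium; 8-pt conc-response (top 100 uM, half-log, 0.5% DMSO), duplicates, 48 h. Lysis in RLT, TaqMan qRT-PCR for CYP1A1; gain or loss vs DMSO.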

Read-out in test [9]: CFLAR gene, CFLAR (gene 8837)
Kind of test: LTEA_HepaRG_CFLAR: Life Technologies and Expression Analysis (LTEA) Assay for CFLAR gene using HepaRG (AID 2283455). The following applies: mRNA level, 48 h; actives raise or lower the signal. The gist of the method: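 HepaRG cells were plated for 48 h, switched to serum-free induction medium, then exposed in duplicate for 48 h to 8 concentrations (top 100 uM, half-log steps, 0.5% DMSO). CFLAR mRNA was measured by qRT-PCR, normalized to ACTB, GAPDH and POLR2A.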

Read-out in test [10]: Cyclin Dependent Kinase Inhibitor 1A (CDKN1A), CDKN1A (gene 1026)
Briefly: LTEA_HepaRG_CDKN1A: Life Technologies and Expression Analysis (LTEA) Assay for Cyclin Dependent Kinase Inhibitor 1A (CDKN1A) using HepaRG (AID 2283450). The following applies: mRNA level, 48 h; actives raise or lower the signal. The gist of the method:
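Read-out is CDKN1A mRNA by TaqMan qRT-PCR, normalized to three housekeeping genes and fitted in both directions against the DMSO baseline. Human HepaRG cells were treated 48 h with test chemicals up to 100 uM in half-log steps, 0.5% DMSO.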

Sequence of Fatty acid synthase (Homo sapiens) (P49327 whole entry, looked up): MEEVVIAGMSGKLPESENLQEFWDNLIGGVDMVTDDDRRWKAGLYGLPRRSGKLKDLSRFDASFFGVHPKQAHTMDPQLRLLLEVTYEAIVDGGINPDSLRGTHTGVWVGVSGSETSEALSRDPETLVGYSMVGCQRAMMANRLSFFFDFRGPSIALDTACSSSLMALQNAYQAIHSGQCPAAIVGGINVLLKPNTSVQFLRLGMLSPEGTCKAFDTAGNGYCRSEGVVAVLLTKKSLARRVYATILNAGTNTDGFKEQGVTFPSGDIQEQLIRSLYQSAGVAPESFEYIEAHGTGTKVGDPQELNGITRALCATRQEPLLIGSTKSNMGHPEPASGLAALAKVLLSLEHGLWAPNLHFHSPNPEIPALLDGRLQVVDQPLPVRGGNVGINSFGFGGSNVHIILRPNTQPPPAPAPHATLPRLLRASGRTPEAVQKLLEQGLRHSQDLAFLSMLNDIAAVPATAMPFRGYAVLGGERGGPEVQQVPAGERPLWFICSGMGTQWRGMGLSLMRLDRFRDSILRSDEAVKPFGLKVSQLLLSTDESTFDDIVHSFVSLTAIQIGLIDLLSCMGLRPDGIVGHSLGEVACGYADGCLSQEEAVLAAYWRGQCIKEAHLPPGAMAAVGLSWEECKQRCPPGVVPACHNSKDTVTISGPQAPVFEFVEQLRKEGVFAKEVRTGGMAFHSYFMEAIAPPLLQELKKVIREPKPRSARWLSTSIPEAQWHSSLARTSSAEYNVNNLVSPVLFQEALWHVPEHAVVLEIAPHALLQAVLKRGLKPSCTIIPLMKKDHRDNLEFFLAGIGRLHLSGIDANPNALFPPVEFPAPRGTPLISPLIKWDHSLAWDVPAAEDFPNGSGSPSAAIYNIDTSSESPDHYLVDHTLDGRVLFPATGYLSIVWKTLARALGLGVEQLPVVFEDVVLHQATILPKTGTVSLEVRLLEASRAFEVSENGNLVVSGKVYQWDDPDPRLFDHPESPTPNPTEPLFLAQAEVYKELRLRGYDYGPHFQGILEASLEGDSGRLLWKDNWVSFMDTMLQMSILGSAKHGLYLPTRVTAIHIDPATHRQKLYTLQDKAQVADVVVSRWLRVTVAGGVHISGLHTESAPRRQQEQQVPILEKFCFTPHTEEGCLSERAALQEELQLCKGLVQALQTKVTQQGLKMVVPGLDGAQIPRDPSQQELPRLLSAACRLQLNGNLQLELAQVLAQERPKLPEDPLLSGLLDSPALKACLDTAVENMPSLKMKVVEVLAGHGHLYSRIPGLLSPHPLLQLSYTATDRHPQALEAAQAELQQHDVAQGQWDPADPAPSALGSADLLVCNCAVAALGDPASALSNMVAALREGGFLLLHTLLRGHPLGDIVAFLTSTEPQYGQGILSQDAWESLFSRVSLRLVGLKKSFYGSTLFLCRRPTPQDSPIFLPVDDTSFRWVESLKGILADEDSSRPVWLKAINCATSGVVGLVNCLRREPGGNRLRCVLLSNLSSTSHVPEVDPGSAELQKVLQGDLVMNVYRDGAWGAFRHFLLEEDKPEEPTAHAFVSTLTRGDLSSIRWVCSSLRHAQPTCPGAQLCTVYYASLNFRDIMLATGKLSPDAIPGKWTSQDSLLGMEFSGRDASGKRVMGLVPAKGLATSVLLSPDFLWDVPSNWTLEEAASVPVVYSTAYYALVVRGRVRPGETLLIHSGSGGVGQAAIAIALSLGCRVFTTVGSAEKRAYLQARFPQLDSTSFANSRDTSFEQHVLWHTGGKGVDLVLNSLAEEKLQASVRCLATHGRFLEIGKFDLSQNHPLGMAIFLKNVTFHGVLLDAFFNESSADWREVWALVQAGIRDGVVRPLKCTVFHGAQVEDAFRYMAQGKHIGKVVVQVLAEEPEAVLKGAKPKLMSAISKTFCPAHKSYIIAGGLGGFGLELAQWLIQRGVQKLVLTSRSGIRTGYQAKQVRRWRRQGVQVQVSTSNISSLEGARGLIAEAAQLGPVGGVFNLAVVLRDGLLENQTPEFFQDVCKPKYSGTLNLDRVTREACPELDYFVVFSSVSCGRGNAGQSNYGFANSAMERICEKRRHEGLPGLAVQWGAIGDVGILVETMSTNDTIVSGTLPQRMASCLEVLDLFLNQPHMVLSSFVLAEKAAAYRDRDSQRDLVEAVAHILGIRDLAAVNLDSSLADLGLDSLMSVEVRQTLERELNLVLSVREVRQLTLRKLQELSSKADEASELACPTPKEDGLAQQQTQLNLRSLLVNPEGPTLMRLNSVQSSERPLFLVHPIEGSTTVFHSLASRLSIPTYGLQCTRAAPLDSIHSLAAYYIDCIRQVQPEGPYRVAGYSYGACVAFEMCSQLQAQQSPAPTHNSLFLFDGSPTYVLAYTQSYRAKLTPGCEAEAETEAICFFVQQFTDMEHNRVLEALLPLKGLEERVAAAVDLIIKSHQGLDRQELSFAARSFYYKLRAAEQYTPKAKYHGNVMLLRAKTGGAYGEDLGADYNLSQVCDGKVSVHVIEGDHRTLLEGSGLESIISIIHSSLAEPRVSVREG

As to `Oc1ccc(Cl)cc1Cl`, the compound was called inactive in test [1], in test [2], in test [3], in [4], in test [5] and in test [6]. For the same compound, the compound was classed as inactive in test [7], in test [8] and in test [9].
Take `O=C(NC(=O)c1c(F)cccc1F)Nc1cc(Cl)c(OC(F)(F)C(F)F)c(Cl)c1`: the outcome in test [1], in test [2], in test [4], in [10], in test [5] and in [6] was inactive. Moreover, in test [9], the outcome was inactive. In addition, the results for the AC50 in test [3], in test [7] and in [8] were 50 µM (active), 50 µM (active) and 3.34 µM (active), respectively.
`Cc1ccccc1O`: the result in [2], in [3], in test [4], in test [10], in test [5] and in test [6] was inactive. Besides, the call in [7], in test [8] and in [9] was inactive.
Take `CN(C)CCO`: the call in test [2], in [3], in [4], in test [10], in test [5] and in test [6] was inactive. In addition, the compound was classed as inactive in test [7], in [8] and in test [9].
As to `Nn1cnnc1`, the result in [2], in test [3], in test [4], in test [10], in test [5] and in [6] was inactive. In addition, the result in test [7] and in test [9] was inactive. Also, the AC50 in [8] is 50 µM (active).
Turning to `CCCCCCCCCc1ccc(O)cc1`, the result in test [2], in test [3], in test [4], in [10], in test [5] and in test [6] was inactive. The call in test [7] and in test [9] was inactive. The AC50 in test [8] is 50 µM (active).
Regarding `CCCCCCOC(=O)c1ccccc1C(=O)OCCCCCC`, the result in [2], in test [3], in test [10], in test [5], in test [6] and in test [7] was inactive. Besides, in [9], the outcome was inactive. In addition, the AC50 in [8] was 50 µM (active).
Turning to `O=C(O)C(F)(F)C(F)(F)C(F)(F)C(F)(F)C(F)(F)C(F)(F)C(F)(F)C(F)(F)C(F)(F)F`, the AC50 is 89.3 µM (active) in [2]; 31.1 µM (active) in [3]; 16.8 µM (active) in [10]; 12.6 µM (active) in test [5]; 65.3 µM (active) in [6]; 35.3 µM (active) in test [7]. Also, in [9], the AC50 is 89.5 µM (active). Besides, the call in test [4] and in test [8] was inactive.
On to `CC(C)(O)C(=O)Nc1ccc([N+](=O)[O-])c(C(F)(F)F)c1`, for which the figures for the half-maximal activity concentration (AC50) in test [2], in [4] and in test [8] were 0.0219 µM (active), 0.0398 µM (active) and 0.0423 µM (active), respectively. Also, the compound was classed as inactive in test [3], in [10], in [5], in [6], in test [7] and in test [9].
Take `CC(c1ccc(O)cc1)(c1ccc(O)cc1)c1ccc(O)cc1`: the AC50 in test [2] was 91.1 µM (active); in test [3], 32.1 µM (active); in test [10], 50 µM (active); in [5] it was 24.1 µM (active); in [6], 50 µM (active); in test [7], 74.5 µM (active). In addition, the AC50 in [8] was 15.8 µM (active); in test [9] it was 64.5 µM (active).
Take `CC1=C2C[C@H]3[C@@H](CC=C4C[C@@H](O)CC[C@@]43C)[C@@H]2CC[C@]12O[C@@H]1C[C@H](C)CN[C@H]1[C@H]2C`: the compound was called inactive in [2], in test [3], in test [4], in test [10], in test [5] and in test [6]. In addition, the compound was classed as inactive in [7] and in [9]. The half-maximal activity concentration (AC50) in test [8] was 34.3 µM (active).
For `ClC(Cl)=C(c1ccc(Cl)cc1)c1ccc(Cl)cc1`, the call in [2], in [4], in [10], in test [5], in test [6] and in [7] was inactive. Besides, the call in test [9] was inactive. Also, the results for the AC50 in test [3] and in test [8] were 50 µM (active) and 36.8 µM (active), respectively.
Take `O=S(=O)(O)C(F)(F)C(F)(F)C(F)(F)C(F)(F)C(F)(F)C(F)(F)F`: the call in test [2], in [3], in [4], in test [10], in [5] and in [7] was inactive. The compound was called inactive in test [9]. Also, the AC50 was 7.16 µM (active) in test [6] and 50 µM (active) in test [8].
In the case of `Clc1ccc(C(Cl)(Cl)Cl)cc1`, the outcome in test [2], in test [3], in test [4], in test [10], in test [5] and in test [6] was inactive. Further, the compound was classed as inactive in test [7], in [8] and in test [9].
In the case of `O=C(O)C(F)(F)C(F)(F)C(F)(F)C(F)(F)C(F)(F)C(F)(F)C(F)(F)C(F)(F)F`, the AC50 was 69.2 µM (active) in test [2]; 94.2 µM (active) in [3]; 79.9 µM (active) in test [10]; 50 µM (active) in test [5]; 85 µM (active) in [6]; 79.7 µM (active) in test [7]. The call in test [8] and in test [9] was inactive.
As to `C1CC2OC2CC1C1CO1` (stereo not drawn), the result in test [2], in [3], in [10], in test [6], in [7] and in test [8] was inactive. In addition, the compound was called inactive in [9].
Regarding `CO/C=C(/C(=O)OC)c1ccccc1COc1cccc(C(F)(F)F)n1`, the AC50 in test [2] is 9.8 µM (active); in [3], 9 µM (active); in test [10], 9.85 µM (active); in test [5], 50 µM (active); in test [6], 6.81 µM (active); in test [7], 20.9 µM (active). The AC50 was 8.52 µM (active) in test [8] and 18.8 µM (active) in [9].

The term AC50 denotes the concentration at which the activity in the assay is half-maximal.
